# Data as given in the supplement of paper PMC10338343.
# ± gives the standard deviation.
# Tests used:
# [1] = test system: MILI (PIWIL2) piRISC loaded with piRNA #1 (26 nt); test: pre-steady-state target cleavage rate (min^-1); guide: piRNA #1 5'p-UGAGGUAGUAGGUUGUAUAGUAUCCA; higher = faster piRNA-guided slicing of the target; conditions: auxiliary factor: 500 nM mouse GTSF1;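 further: 1 nM active piRISC with 0.1 nM target library at 33 °C single turnover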
# Outline: (§1)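 The pre-steady-state cleavage rate was derived from a burst-and-steady-state fit of Cleave-'n-Seq data. For these assays, 1 nM active affinity-purified piRISC loaded with a single synthetic guide was mixed with […] a transcribed, DNA-blocked target RNA library in HEPES–potassium acetate buffer at 33 °C, with or without 500 nM GTSF1 partner protein, for 0–8 or 0–960 min. Sequencing counts of uncleaved targets were normalised to depth and to weakly complementary targets, and k3 was capped at 0.0001 min^-1 after three trials were pooled.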
# [2] = test system: EfPiwi piRISC loaded with piRNA #1 (26 nt); test: pre-steady-state target cleavage rate (min^-1); auxiliary factor: 500 nM Ephydatia muelleri Gtsf1; guide: piRNA #1 5'p-UGAGGUAGUAGGUUGUAUAGUAUCCA; MIWI and MILI are mouse PIWI proteins and EfPiwi is from a freshwater sponge; tags in brackets are library labels; higher = faster piRNA-guided slicing of the target
# Outline: as §1
Sequence,pre-steady-state target cleavage rate [1],pre-steady-state target cleavage rate [2]
GGAGACGAAACUAUACAACCUUCUACCUCA,0.00739 ± 0.0047,0.00751 ± 0.0034
GGAGAGGAUAACUAUACAACCUACUACCUCA,0.0525 ± 0.0054,0.104 ± 0.039
GGAGACCAUUCAAUACAACCUACUACCUCA,0.0561 ± 0.0083,0.0119 ± 0.0054
GGAGACCUAUCUAUACAACCUACUGCCUCA,0.0855 ± 0.013,0.00997 ± 0.0044
GGAGAGGAUAGUAUACAUCCUACUACCUCA,0.0609 ± 0.011,0.00316 ± 0.0022
GGAGAGGAUACUUUACAACCUACUACGUCA,0.0429 ± 0.0069,0.00296 ± 0.0023
GGAGACCUAUCUAUACAACCUACUAUCUCA,0.0794 ± 0.013,0.00591 ± 0.004
GGAGACGAUACUAUACAACCUAGUACCUCA,0.0648 ± 0.014,0.00506 ± 0.0014
GGAGUGGAUACUAUACAAGCUACUACCUGA,0.0875 ± 0.014,0.00454 ± 0.0019
GGAGUGGAUACUAGACAACCUACUACCUCA,0.193 ± 0.011,0.226 ± 0.081
GGAGUGGAUACUAUACAACCUACCUACCUCA,0.128 ± 0.0098,0.00423 ± 0.0017
GGAGAGGAUCCUAUACAACCUACUACCUCA,0.164 ± 0.025,0.0886 ± 0.046
GGAGACGAUACUAUACAAGCUACUACCUCA,0.269 ± 0.016,0.00854 ± 0.0028
GGAGACGAUACUAAACUACCUACUACCUCA,0.24 ± 0.018,0.00228 ± 0.0021
GGAGACCAUACGUAUACAACCUACUACCUCA,0.212 ± 0.035,0.159 ± 0.064
GGAGUGCGAUACUAUACAACCUACUACCUCA,0.206 ± 0.013,0.136 ± 0.044
GGAGAGCAUACUAAACAACCUACUACCUCA,0.158 ± 0.015,0.00417 ± 0.0033
GGAGACGAACUAUACAACCUACUACCUCA,0.138 ± 0.012,0.0112 ± 0.0057
GGAGAGGAUACAAUACAACCUACUACCUGA,0.0513 ± 0.0087,0.0036 ± 0.0016
GGAGACGAUACUAUACAACCUACUUCGUCA,0.0101 ± 0.0048,0.00672 ± 0.0024

Sequence,pre-steady-state target cleavage rate [1],pre-steady-state target cleavage rate [2]
GGAGAGGAUACUAAACAACCUACUACCACA,0.108 ± 0.011,0.00277 ± 0.002
GGAGACGAUACUUUACAACCUACUACCUGA,0.117 ± 0.021,0.00356 ± 0.0024
GGAGACCUUACUAUACAACCUAUUACCUCA,0.226 ± 0.019,0.0052 ± 0.0025
GGAGUGGAUACUAUACAACCUACUACCUAA,0.105 ± 0.014,0.151 ± 0.054
GGAGACGAUACUAUACAACCUACUACCUCG [g2:g24:cont:t1G],0.183 ± 0.014,0.115 ± 0.037
GGAGUGGAUACUUUACAAGCUACUACCUCA,0.192 ± 0.013,0.00397 ± 0.0024
GGAGACCAUACUAUACAACCUACUACCGUCA,0.141 ± 0.023,0.00677 ± 0.0025
GGAGAGGAUACUAAACAACCUACUACCUGA,0.0485 ± 0.011,0.00273 ± 0.0018
GGAGUGGAUACUAUACAAGCAACUACCUCA,0.00874 ± 0.0017,0.00256 ± 0.0013
GGAGACGAUACUAUGACAACCUACUACCUCA,0.186 ± 0.017,0.00896 ± 0.0044
GGAGACGUUACUAUACAACCUACUACGUCA,0.0772 ± 0.016,0.00396 ± 0.0018
GGAGACCAUACUAUACUACCUACUACCUCA,0.158 ± 0.017,0.00859 ± 0.0036
GGAGUGGAUACUAUACAAGCUUCUACCUCA,0.0391 ± 0.0037,0.00507 ± 0.0021
GGAGACCAUACUAUACAACCUAGUACCUCA,0.0657 ± 0.013,0.00446 ± 0.0014
GGAGAGGAUACUAUACAACCUACUACGUCA,0.058 ± 0.0086,0.00636 ± 0.0029
GGAGACCAUCACUAUACAACCUACUACCUCA,0.147 ± 0.021,0.0254 ± 0.012
GGAGACGAUACUAAACAACCUACUACGUCA,0.0907 ± 0.012,0.00304 ± 0.003
GGAGACCAUUCUAUACAACCUACAACCUCA,0.13 ± 0.013,0.00312 ± 0.0031
GGAGUGGAUACUAUACAACCUACUACCCA,0.0544 ± 0.013,0.00631 ± 0.0022
GGAGAGGAUACUAAACAACCUACUAGCUCA,0.0547 ± 0.012,0.00242 ± 0.0017

Sequence,pre-steady-state target cleavage rate [1],pre-steady-state target cleavage rate [2]
GGAGACCUAUCUAAACAACCUACUACCUCA,0.0794 ± 0.014,0.00381 ± 0.0037
GGAGUGGAUACUAAACAUCCUACUACCUCA,0.242 ± 0.013,0.0059 ± 0.0024
GGAGACGAUACUAUACAACGUUCUACCUCA,0.00469 ± 0.0024,0.00329 ± 0.0013
GGAGUGGUAUCUAUACAACCUACUACCUCA,0.136 ± 0.0091,0.0613 ± 0.023
GGAGAGGAUACUAUUCAACCAACUACCUCA,0.00614 ± 0.0021,0.00354 ± 0.0021
GGAGUGGUAACUAUACAACCUACUACCUCA,0.141 ± 0.016,0.0157 ± 0.0069
GGAGACCUAUCUAUACUACCUACUACCUCA,0.0815 ± 0.01,0.00437 ± 0.0031
GGAGUGGUUACUAUACAACCAACUACCUCA,0.00796 ± 0.0019,0.0036 ± 0.0014
GGAGACCAUUCUAUACAACCUACUACCUCA,0.136 ± 0.013,0.0597 ± 0.02
GGAGUGGAUUCUAUACAAGCUACUACCUCA,0.228 ± 0.013,0.00371 ± 0.0019
GGAGUGGAUACUAUACAUCCAACUACCUCA,0.00718 ± 0.0021,0.00457 ± 0.0019
GGAGACGAUACUAUACAACCUACUUCCACA,0.0194 ± 0.0082,0.00373 ± 0.0021
GGAGACCAUACUAUACAACCUACUAGCUCA,0.137 ± 0.025,0.00491 ± 0.0023
GGAGACCUAAUCUAUACAACCUACUACCUCA,0.11 ± 0.024,0.297 ± 0.099
GGAGAGGAUAUUAUACAACCUACUACCUCA,0.157 ± 0.0082,0.0615 ± 0.023
GGAGACGAUACAAUACAACCUAGUACCUCA,0.0665 ± 0.011,0.00289 ± 0.0015
GGAGAGGAUAGUAUACAACCUACUACCACA,0.0774 ± 0.011,0.00287 ± 0.002
GGAGACCUUACUAUACAUCCUAGUACCUCA,0.0856 ± 0.018,0.00256 ± 0.0016
GGAGUGGAUACCUAUACAACCUACUACCUCA,0.0993 ± 0.019,0.0485 ± 0.018
GGAGAGGAUACUAUACAACCUAUACCUCA,0.00606 ± 0.0021,0.00469 ± 0.0024
